This is part of a sample that, as a whole, favours compounds with a hit. Of some 79,000 tested, about 15% had one in any assay. Activity calls are given as the source filed them. No stated cut-off is given here; in the data, active means growth inhibition above about 70%; inactive means the rest.
Assay: NCI Yeast Anticancer Drug Screen. Data for the wt1 strain (AID 149);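 further: 0% = growth of vehicle-treated wt1 cultures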
Settings: S. cerevisiae wt1 strain (SPY 50644) growth inhibition, stronger effect = higher value
Experimental: Growth inhibition of yeast strains with defined genetic alterations is measured as a screen for potential anti-cancer activity. Selected strains with alterations in DNA damage repair or cell cycle control were exposed to compounds and growth inhibition was measured relative to vehicle treated controls. The strain used in this assay is wt1

## Cc1ccc(S(=O)(=O)NC(=O)C2C(=O)CC3(CCCCC3)CC2=O)cc1
At 1.2 µM
  growth inhibition: -22% (inactive)
At 3.7 µM
  growth inhibition: -16% (inactive)
At 11.0 µM
  growth inhibition: -20% (inactive)
At 33.0 µM
  growth inhibition: 67% (inactive)
At 100.0 µM
  growth inhibition: 83% (active)

## CCCCCCCCSC1=C(Cl)C(=O)C(OC)=C(OC)C1=O
At 1.2 µM
  growth inhibition: -55% (inactive)
At 3.7 µM
  growth inhibition: -23% (inactive)
At 11.0 µM
  growth inhibition: -17% (inactive)
At 33.0 µM
  growth inhibition: 0% (inactive)
At 100.0 µM
  growth inhibition: 88% (active)

## O=C(c1cc(=O)c2ccc(O)cc2o1)c1ccc(Cl)cc1Cl
At 1.2 µM
  growth inhibition: -6% (inactive)
At 3.7 µM
  growth inhibition: 1% (inactive)
At 11.0 µM
  growth inhibition: -2% (inactive)
At 33.0 µM
  growth inhibition: 75% (active)
At 100.0 µM
  growth inhibition: 92% (active)

## CC(CN(C)C)C(=O)/C=C/c1ccc(Cl)c(Cl)c1 (stereo not given)
At 1.2 µM
  growth inhibition: 4% (inactive)
At 3.7 µM
  growth inhibition: 6% (inactive)
At 11.0 µM
  growth inhibition: 9% (inactive)
At 33.0 µM
  growth inhibition: 24% (inactive)
At 100.0 µM
  growth inhibition: 85% (active)

## Cc1cccc2c(Cl)c3cccc(C)c3nc12
At 1.2 µM
  growth inhibition: -2% (inactive)
At 3.7 µM
  growth inhibition: -3% (inactive)
At 11.0 µM
  growth inhibition: -1% (inactive)
At 33.0 µM
  growth inhibition: -1% (inactive)
At 100.0 µM
  growth inhibition: 2% (inactive)

## CCOC(=O)Nc1ccc(C)c(NC(=O)OCC)c1
At 1.2 µM
  growth inhibition: 6% (inactive)
At 3.7 µM
  growth inhibition: 13% (inactive)
At 11.0 µM
  growth inhibition: 12% (inactive)
At 33.0 µM
  growth inhibition: 15% (inactive)
At 100.0 µM
  growth inhibition: 17% (inactive)

## CCC(=O)C1=C(O)c2cc(OC)ccc2CC1C(=O)OC (stereo not given)
At 1.2 µM
  growth inhibition: 0% (inactive)
At 3.7 µM
  growth inhibition: 5% (inactive)
At 11.0 µM
  growth inhibition: 4% (inactive)
At 33.0 µM
  growth inhibition: 6% (inactive)
At 100.0 µM
  growth inhibition: 19% (inactive)

## CNC(=O)OCc1c(COC(=O)NC)c(C)n(-c2ccc(Br)cc2)c1C
At 1.2 µM
  growth inhibition: -41% (inactive)
At 3.7 µM
  growth inhibition: -38% (inactive)
At 11.0 µM
  growth inhibition: -37% (inactive)
At 33.0 µM
  growth inhibition: -32% (inactive)
At 100.0 µM
  growth inhibition: 98% (active)

Reference: PubChem BioAssay (NCI)
